Source: PubChem BioAssay
DT40 TDP1 no CPT: qHTS for Inhibitors of human tyrosyl-DNA phosphodiesterase 1 (TDP1): qHTS in cells in absence of CPT. DT40 Tdp1-/- hTDP1 cells, no CPT, ATP luminescence, 48 h. Potency, µM (top dose mostly 46.2 µM), most hits filed as inhibitors. 420,000 compounds, 15% hits. AID 686978, 2013; note: nearly all actives have a fitted effect of over 55% in size
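No-CPT arm: Tdp1-/-;hTDP1 DT40 cells (400/well) plus compounds, incubated ≥48 hr at 37 °C. Readout CellTiter-Glo luminescence.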
IL-1B inflam inh: blocks inflammasome-driven IL-1 beta release. THP-1 LPS/ATP IL-1B secretion, AlphaLISA, 16 h; hits give low values. activity change, % at 57.5 µM. 360,000 compounds, 4.7% hits. AID 743279; in the data active = activity change below about -50%; inconclusive = mostly about -30% to -49%
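Secreted IL-1B measured by AlphaLISA bead assay after 16 h compound exposure of THP-1 cells; compounds (final up to 57.5 uM) added 1 h before LPS (250 ng/mL) and ATP (1.25 mM) stimulation; lower signal means less secretion.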
VP16 counter: Gal4-VP16 reporter inhibition counter-screen; Drosophila S2 Gal4-VP16 UAS-luciferase, luminescence, 20 h; AID 2546; Potency, µM (titrated, usually from 53.6 µM), hits mostly inhibitors; 310,000 compounds, 3.5% hits;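 note: Gal4-VP16 expression switched on by copper sulfate through the metallothionein promoter; nearly all actives have a fitted effect of over 50% in size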
RORg inh: ROR gamma (mouse) transcription inhibition; AID 2551; Drosophila S2 Gal4-RORgamma UAS-luciferase reporter, 20 h; Potency, µM (series often up to 53.6 µM), most hits filed as inhibitors; 310,000 compounds, 5.4% hits; note: nearly all actives have a fitted effect of over 60% in size
Target sequence (P51450 whole entry, looked up, the tested form may be a part): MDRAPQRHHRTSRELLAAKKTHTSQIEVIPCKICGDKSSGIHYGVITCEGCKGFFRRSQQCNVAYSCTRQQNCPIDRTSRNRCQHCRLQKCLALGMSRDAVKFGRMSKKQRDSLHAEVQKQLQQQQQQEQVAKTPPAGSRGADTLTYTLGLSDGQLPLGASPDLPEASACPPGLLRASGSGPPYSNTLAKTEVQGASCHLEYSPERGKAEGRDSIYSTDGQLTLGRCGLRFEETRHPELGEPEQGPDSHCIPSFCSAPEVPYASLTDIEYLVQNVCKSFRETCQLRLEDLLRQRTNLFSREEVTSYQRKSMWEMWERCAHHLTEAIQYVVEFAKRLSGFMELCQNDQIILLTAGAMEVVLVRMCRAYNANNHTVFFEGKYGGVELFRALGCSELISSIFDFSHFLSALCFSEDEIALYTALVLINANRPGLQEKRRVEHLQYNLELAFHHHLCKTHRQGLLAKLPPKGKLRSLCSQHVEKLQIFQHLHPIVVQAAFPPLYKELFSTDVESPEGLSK
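Read-out: Photinus luciferase luminescence; inhibitors lower reporter signal. Insect Schneider cells with Gal4-ROR gamma fusion under metallothionein promoter, UAS reporter; 700 uM final copper sulfate induction, 20 hr, ambient temperature.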
LDHA inh: inhibitors of human lactate dehydrogenase A | P00338 | purified LDHA, NADH/diaphorase-resazurin fluorescence; hits give low values | activity change, % (values are at about 110 or 230 µM) | 480,000 compounds, 0.15% hits; in the data active = activity change below about -30%; inconclusive = mostly about -25% to -30%
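Human LDH5 at 2 nM final in Tris HCl pH 7.4 with 0.06 mM NADH and 0.2 mM pyruvate, reacted 5 minutes at room temperature. Remaining NADH coupled via diaphorase/resazurin; resorufin fluorescence read at 0 and 20 minutes, normalized to enzyme-free and DMSO wells.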
DT40 TDP1 CPT: DT40-hTDP1 cell growth loss with CPT | 420,000 compounds, 12% hits | Potency, µM (series often up to 46.2 µM), actives largely listed as inhibitors | chicken DT40 Tdp1-/-;hTDP1 cells + 20 nM CPT, ATP luminescence, 48 h; note: nearly all actives have a fitted effect of over 55% in size
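Chicken DT40 Tdp1-/- cells stably complemented with human TDP1 were seeded at 400 cells/well in medium containing 20 nM camptothecin, exposed to pin-transferred compounds, and grown at 37 °C for at least 48 hr. Viability was read as ATP luminescence.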
Hits are given with their value; - = inactive; ? = inconclusive; . = not tested or not shown; ! = not active in a repeat; [ ] = dose if it differs, or a comment. Hits are enriched below; roughly 18% of the tested compounds scored in any of these assays. Unless noted, calls come from the whole dose curve; as a rule, active = well fitted curve in the direction sought with a large enough effect; inconclusive = small, poorly fitted or top-dose-only effect, or another doubt; inactive = no such curve, though single readings can be large; an effect the other way counts as inactive or inconclusive.

SMILES	DT40 TDP1 no CPT	IL-1B inflam inh	VP16 counter	RORg inh	LDHA inh	DT40 TDP1 CPT
CCOC(=O)C1=C(C)NC(=O)NC1c1cccc(OC)c1OCc1ccccc1Cl (stereo unspecified)	?	-	-	-	-	8.2µM
CCOC(=O)c1c(C)[nH]c(CCC(=O)NCc2cccc(OC)c2)c1C	?	.	.	.	-	?
CC1Cc2ccccc2N1C(=O)CSc1nnc(Cc2ccccc2)n1CCc1ccccc1 (stereo unspecified)	23µM	-	-	-	-	?
COc1cccc(C(=O)c2sc(Nc3ccc(C)cc3C)c(S(=O)(=O)c3ccccc3)c2N)c1	-	.	.	.	-	-
O=C(Nc1ncc(Cc2ccccc2Cl)s1)c1ccc(-c2cccc([N+](=O)[O-])c2)o1	?	-	?	5µM	-	?
Cc1ccc(C)n1-c1ccc(C(=O)NCC2CCCO2)cc1 (stereo unspecified)	12.6µM	?	-	-	-	12.6µM
COc1ccc2[nH]c3nc(SCc4nnc(-c5ccc(C)cc5)o4)nnc3c2c1	16µM	-	-	-	-	26µM
O=C(NNc1ccccc1[N+](=O)[O-])Nc1cccc(Cl)c1	15µM	-	?	?	-	21µM
CCC(C)n1c(SCC(=O)Nc2ccccc2C(F)(F)F)nc2ccsc2c1=O (stereo unspecified)	-	-	-	?	-	-
CCc1ccc(OCc2nnc(SCC(=O)C(C)(C)C)n2CC(C)C)cc1	.	.	.	.	-	.
CCOC(=O)C(=O)c1c(-c2ccc(C)cc2)nc2ccccn12	?	-	-	-	-	23µM
COc1ccc(COC(=O)c2[nH]c3c(c2C)C(=O)CC(c2ccc(OC)c(OC)c2)C3)cc1 (stereo unspecified)	6.51µM	.	.	.	-	9.2µM
CNc1nc(-c2ccc3c(c2)CCN3C(=O)c2ccccc2C)cs1	16µM	-	-	-	-	?
Cc1ccc(NC(=O)CSc2nnc(-c3cc4occc4n3C)n2-c2ccccc2C)cc1F	16.4µM	.	.	.	-	25.9µM
CCn1c(SCC(=O)Nc2ccc(C(C)=O)cc2)nc2nc3c(cc2c1=O)COC(C)(C)C3	-	-	-	-	-	-
O=C(CCS(=O)(=O)c1cc2c3c(c1)CCN3C(=O)CC2)N1CCN(c2ccccc2)CC1	.	.	.	.	-	.
Cc1ccc(O)c(NC(=S)NC(=O)/C=C/c2ccccc2)c1	-	-	-	-	-	-
COc1ccc(S(=O)(=O)N2CCCCC2)cc1	-	-	-	-	-	-
CN(C)CCSc1nnc2sc3ccccc3n12	-	-	-	-	-	-
O=C1c2ccccc2NC(c2cccc([N+](=O)[O-])c2)N1CCc1ccccc1 (stereo unspecified)	?	-82.5	-	-	-	-
c1ccc2c(c1)Cc1cc3ccccc3nc1-2	21µM	-	?	11µM!	-	?
COc1ccc(Cc2c(-c3cccc(Br)c3)nc3ccc(Cl)cn23)c(C)c1	?	-	.	.	-	-
COc1ccc(OC)c(C(C)NC(=O)CSC(C)(C)C)c1 (stereo unspecified)	.	.	.	.	-	.
COc1ccc(-c2cn(Cc3cccc(OC)c3)nn2)cc1	11.2µM!	-	-	?	-	12.6µM!
O=C(CC1CCCO1)NC(c1ccccc1)C1CCCCC1 (stereo unspecified)	.	.	.	.	-	.
SMILES	DT40 TDP1 no CPT	IL-1B inflam inh	VP16 counter	RORg inh	LDHA inh	DT40 TDP1 CPT
Brc1ccc(-c2noc(-c3ccncc3)n2)o1	.	.	.	.	-	.
Cc1cccc(CSc2nc3nc[nH]c3c(=O)[nH]2)c1	.	.	.	.	-	.
COCCNC(=O)c1sc(NCc2ccco2)nc1C	.	.	.	.	-	.
CCN(CC)S(=O)(=O)c1ccc(C)c(NC(=O)CSc2ncc(C(F)(F)F)cc2Cl)c1	23µM	-	-	-	-	?
COc1ccccc1-c1nn(Cc2ccccc2)cc1C(=O)NCC(c1ccco1)N1CCCC1 (stereo unspecified)	-	-	.	.	-	?
CC1CCN(C(=O)C(=O)N2CCN(c3nc(C(C)C)c4c(c3C#N)CCCC4)CC2)CC1	.	.	.	.	-	.
O=C(Cc1ccccc1)Nc1nnc(-c2cccc([N+](=O)[O-])c2)s1	-	-	-	-	-	-
O=C(NCC1CCCO1)NC12CC3CC(CC(C3)C1)C2 (stereo unspecified)	-	-	-	-	-	-
O=C(/C=C/C=C/c1ccccc1)c1ccc2oc3ccccc3c2c1	.	.	.	.	-	.
Cc1cc2oc(=O)sc2cc1NS(=O)(=O)c1cccc2cccnc12	-	-69	-	-	-	?
O=C(CSc1nc(C2CC2)nc2ccccc12)Nc1ccccc1N1CCOCC1	?	-76.3	-	?	-	?
CC(C)(C)SCC(=O)NCC1CCN(c2ccccc2)C1 (stereo unspecified)	.	.	.	.	-	.
CCc1cc(C(=O)O)sc1-c1ccc(C)cc1	.	.	.	.	-	.
C=CCOc1c(Br)cc(CNc2ccc(NC(=O)CCC)cc2)cc1OCC	16µM	-	-	?	-	?
Cc1ccc(CNC(=O)c2nc(-c3ccc(Cl)cc3)n3c2CCCCC3)cc1	18µM	.	.	.	-	?
NCc1cccc(NC(=O)C2CC2)c1	.	.	.	.	-	.
CCOC(=O)CCCCCCN	.	.	.	.	-	.
C=CC(=O)Nc1cccc(Oc2cc(Cl)nc3[nH]ccc23)c1	?	-72	.	.	-	16µM
C=CCNC(=O)/C(C#N)=C/c1c(C)nn(-c2ccccc2)c1Cl	?	-68	13µM	?	-	?
CCOC(=O)C1CCCN(C(=S)Nc2ccc(C)cc2C)C1 (stereo unspecified)	-	-	?	11.2µM	-	-
C[C@H](CO)N1C[C@H](C)[C@@H](CN(C)CC2CCOCC2)Oc2cc(C#Cc3ccccc3F)ccc2S1(=O)=O	9.2µM	-	.	.	-	18.4µM
Oc1ccc(-c2n[nH]c(C(F)(F)F)c2-c2ccccc2)c(O)c1	1.6µM	-78	1.6µM	5.6µM	-	1.8µM
CCc1ccc(CNC(=O)c2cc3n(n2)CCCN(Cc2ccccc2)C3=O)cc1	?	.	.	.	-	16µM
CN(C)c1cc(CNC(=O)Nc2nnc(C3CC3)s2)ccn1	.	.	.	.	-	.
CC(OC(=O)/C=C/c1ccccc1)C(N)=O (stereo unspecified)	.	.	.	.	-	.
SMILES	DT40 TDP1 no CPT	IL-1B inflam inh	VP16 counter	RORg inh	LDHA inh	DT40 TDP1 CPT
CN1CCN(c2ccc(NC(=O)c3cccc(OCc4ccccc4)c3)cc2)CC1	23.1µM	-	.	-[0.365 µM]	-	23.1µM
Cc1cc(Nc2nc3ccccc3nc2Cl)n(-c2ccc([N+](=O)[O-])cc2)n1	13µM	-87	-	-	-	18µM
O=C(CN1C(=O)S/C(=C\c2cccn2-c2ccc(C(=O)O)cc2)C1=O)Nc1ccccc1F	.	.	.	.	-	.
CC(=NO)c1ccc2c(c1)Cc1cc([N+](=O)[O-])ccc1-2	13µM	-	.	.	-	?
Cc1nn(C(=O)C2CCCN2S(=O)(=O)c2ccc(F)cc2)c(C)c1Sc1ccccc1 (stereo unspecified)	.	.	.	.	-34	.
CN(C)c1cccc(C(=O)NNC(=O)c2ccc(Cl)cc2)c1	.	.	.	.	-	.
Cc1cccc(C)c1NC(=O)C1CCCN1S(=O)(=O)c1ccccc1 (stereo unspecified)	?	-	-	-	-	-
CC(C)(C)C(=O)NC1CCCc2ccccc21 (stereo unspecified)	.	.	.	.	-	.
